Source: PubChem
Only some compounds are listed: those with a hit (about 11% of all), similar ones and a draw of the others.
JMJD2A Tudor inh: inhibitors of human JMJD2A Tudor domain; O75164; AlphaScreen JMJD2A-Tudor / H3K4me3 peptide binding; Potency, µM (titrated, usually from 114 µM), without a hit: at the top dose activity change, negative = inhibition, hits mostly inhibitors; 390,000 compounds, 4.4% hits; note: % is set by controls: 0 for no effect and ±100 for the full control effect; nearly all actives have a fitted effect of over 50% in size
HP1b chromo inh: HP1-beta chromodomain-methylated histone interaction inhibition | AlphaScreen HP1-beta / biotin-H3K9me3 peptide binding | Potency, µM (top dose mostly 114 µM), for the others: at the top dose activity change, negative = inhibition, hits mostly inhibitors | 390,000 compounds, 0.56% hits; note: nearly all actives have a fitted effect of over 70% in size
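HP1-beta protein (50 nM final) preincubated 30 min at room temperature with biotinylated H3(1-18)K9me3 peptide (50 nM) in PBS pH 7.4, 0.01% Tween-20, then compound added for 30 min. AlphaScreen streptavidin donor/nickel chelate acceptor beads (10 ug/mL final), 30 min dark, luminescence read.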
G9a block: G9a (human) methyltransferase inhibition. Q96KQ7. G9a H3K9 monomethylation, AlphaScreen, 2 h. Potency, µM (highest dose often 102 µM), inactives show at the highest dose activity, negative = inhibition, actives largely listed as inhibitors. 350,000 compounds, 8.8% hits; note: % is set by controls: 0 for no effect and ±100 for the full control effect; nearly all actives have a fitted effect of over 75% in size
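Signal arises when biotinylated H3K9 peptide, once monomethylated, bridges streptavidin donor and antibody-captured acceptor beads. Enzyme at 20 nM was preincubated 15 min with test compounds; peptide 500 nM and SAM 20 uM then reacted for 2 h.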
PLK1 PBD inh: blocks phosphopeptide binding to human PLK1 polo-box domain; Potency, µM, without a hit: max response, negative = inhibition, actives largely listed as inhibitors; P53350; AID 720504; Plk1 PBD binding of FITC phosphopeptide, fluorescence polarization; 360,000 compounds, 2.8% hits; note: series mostly up to about 57 µM; % is set by controls: 0 for no effect and ±100 for the full control effect; nearly all actives have a fitted effect of over 65% in size
BAZ2B block: inhibitors of human BAZ2B bromodomain; AlphaScreen BAZ2B-H3K14Ac peptide displacement; Potency, µM (top dose mostly 114 µM), inactives show at the highest dose activity change, negative = inhibition, usual class: inhibitors; 360,000 compounds, 4.4% hits; AID 504333; note: % is set by controls: 0 for no effect and ±100 for the full control effect; nearly all actives have a fitted effect of over 60% in size
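Protein-peptide AlphaScreen: BAZ2B 50 nM, b-H3K14Ac 50 nM, 1x PBS pH 7.4 + 0.01% Tween-20. Preincubation 30 min RT; cpd 30 min RT (top 110 uM); beads 20 min RT, light-protected.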
VDR inhibitor: inhibitors of human vitamin D receptor. P11473. VDR-SRC2-3 peptide fluorescence polarization, 2 h. Potency, µM, for the others: max response, negative = inhibition, hits mostly inhibitors. 400,000 compounds, 0.93% hits; note: % is set by controls: 0 for no effect and ±100 for the full control effect
Target sequence (P11473 whole entry, looked up): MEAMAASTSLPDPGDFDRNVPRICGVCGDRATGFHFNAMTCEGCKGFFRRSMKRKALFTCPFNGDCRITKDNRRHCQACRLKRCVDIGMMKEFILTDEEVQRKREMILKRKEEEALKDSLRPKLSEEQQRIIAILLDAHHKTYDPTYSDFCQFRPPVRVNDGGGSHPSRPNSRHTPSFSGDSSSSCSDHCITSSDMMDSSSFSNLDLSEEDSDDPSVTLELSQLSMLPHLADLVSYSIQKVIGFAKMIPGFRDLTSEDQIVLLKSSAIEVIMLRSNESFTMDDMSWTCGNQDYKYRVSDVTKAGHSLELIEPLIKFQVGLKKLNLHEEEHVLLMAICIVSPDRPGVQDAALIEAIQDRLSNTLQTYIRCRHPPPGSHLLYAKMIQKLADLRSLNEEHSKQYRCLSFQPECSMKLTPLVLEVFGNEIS
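Fluorescence polarization assay measuring small-molecule disruption of VDR binding to the coregulator peptide SRC2-3. Compounds were pin-transferred (23 nl) into the reagent mix and incubated 2 h at room temperature before reading.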
The depositor's hits bear a star; ! = not confirmed by another sample; [ ] = another dose, or the depositor's remark. Calls come from the whole dose curve; as a rule, active = well fitted curve in the direction sought with a large enough effect; inconclusive = small, poorly fitted or top-dose-only effect, or another doubt; inactive = no such curve, though single readings can be large; an effect the other way counts as inactive or inconclusive. Potency is the fitted concentration of half-maximal effect.

For Cc1ccc2c(CN(C)Cc3ccc(OC(F)F)cc3)cc(=O)oc2c1C the results were JMJD2A Tudor inh 4%, HP1b chromo inh 66%, G9a block 48%, PLK1 PBD inh -8%, BAZ2B block 6% and VDR inhibitor -26%.
For Cc1ccc(/C=N/Nc2ccc(F)cc2)s1 the results were JMJD2A Tudor inh inconclusive, HP1b chromo inh -8%, G9a block 50µM*, PLK1 PBD inh -13%, BAZ2B block inconclusive and VDR inhibitor -3%.
Screening Cc1ccc(C(=O)CSc2nnc(-c3ccco3)n2C)cc1 returned JMJD2A Tudor inh 8.9µM*, HP1b chromo inh -17%, PLK1 PBD inh 6µM*, BAZ2B block -14% and VDR inhibitor 50µM*.
For O=C(CCN1C(=O)c2ccccc2C1=O)N(CCO)Cc1ccccc1 the results were JMJD2A Tudor inh -6%, HP1b chromo inh 70%, G9a block 8%[12.7 µM], PLK1 PBD inh -17%, BAZ2B block 0% and VDR inhibitor 0%.
For Cc1ccc(NC(=O)C2C3CCC(O3)C2C(=O)O)cc1C (stereo unspecified) the results were JMJD2A Tudor inh -4%, HP1b chromo inh 26%, PLK1 PBD inh -7%, BAZ2B block -36% and VDR inhibitor -21%.
For Cc1ccc(C)c(N2CCN(C(=O)c3ccc4nc(-c5ccco5)c(-c5ccco5)nc4c3)CC2)c1 the results were JMJD2A Tudor inh -29%, HP1b chromo inh -14%, G9a block -8%[0.0925 µM], PLK1 PBD inh 6µM*, BAZ2B block inconclusive and VDR inhibitor -19%.
`COc1ccc(C)cc1Nc1n[n+](-c2ccccc2)c(-c2cc(OC)c(OC)cc2Br)s1` gave JMJD2A Tudor inh inconclusive, HP1b chromo inh 19%, G9a block 40µM*, PLK1 PBD inh -25%, BAZ2B block 50µM* and VDR inhibitor 4%.
For Cc1cc(NC(=O)Nc2ccc(N(C)C)cc2)c2cc(F)cc(F)c2n1 the results were VDR inhibitor 18µM*!.
`COc1cccc(N=c2oc3ccc(OC)cc3cc2-c2nc3ccccc3[nH]2)c1` gave JMJD2A Tudor inh inconclusive, HP1b chromo inh 15%, G9a block -8%[59 µM], PLK1 PBD inh -9%, BAZ2B block -2% and VDR inhibitor -14%.
`COc1ccc(NC(=O)c2cc(C3CCCCN3C(=O)c3ccc(Cl)cc3)on2)c(C)c1` (stereo unspecified) gave PLK1 PBD inh -12%.
CCC(C(=O)Nc1ccccc1C(=O)OC)n1c(C)c2cnn(-c3ccccc3)c(=O)c2c1C (stereo unspecified) was read as JMJD2A Tudor inh inconclusive, HP1b chromo inh 15%, G9a block -29%[59 µM], BAZ2B block -33% and VDR inhibitor 14%.
For CCOC(=O)C1=C(C)NC(C)=C(C(=O)OCC)C1c1c(F)c(F)c(F)c(F)c1F the results were G9a block 37%[59 µM] and VDR inhibitor -6%.
Screening CC(=O)N1c2ccc(S(=O)(=O)NCCC(=O)NCCc3ccc(C)cc3)cc2CC1C (stereo unspecified) returned JMJD2A Tudor inh inconclusive, HP1b chromo inh 12%, G9a block 2%[59 µM], PLK1 PBD inh 30µM*, BAZ2B block -16% and VDR inhibitor inconclusive.
For O=C(/C=C/c1ccc(Cl)cc1)NC(=S)Nc1ccc(N2CCOCC2)c(Cl)c1 the results were JMJD2A Tudor inh inconclusive, HP1b chromo inh inconclusive, G9a block 22µM*, PLK1 PBD inh 19µM*, BAZ2B block 5% and VDR inhibitor -7%.
`CCN(CC)CCN(C(=O)c1ccc(Br)s1)c1nc2cc3c(cc2s1)OCCO3` gave JMJD2A Tudor inh -13%, HP1b chromo inh 36%, G9a block 50µM*, PLK1 PBD inh -9% and VDR inhibitor -15%.
CC1(C)CC(c2nc(-c3ccc([N+](=O)[O-])cc3)cs2)CCO1 (stereo unspecified) was read as JMJD2A Tudor inh -14%[57.1 µM], HP1b chromo inh 7%, G9a block 50µM*, PLK1 PBD inh -20%, BAZ2B block inconclusive and VDR inhibitor -27%.
